Test results from PubChem BioAssay (NCATS).
Records with an inconclusive call do not appear. Where a call stands in place of a potency, no number is given. A number with no mark means an inactive call. The source made the active and inactive calls. The call rests on the fitted dose curve; in most records, active means well fitted curve in the direction sought with a large enough effect; inconclusive means small, poorly fitted or top-dose-only effect, or another doubt; inactive means no such curve, though single readings can be large; an effect the other way counts as inactive or inconclusive.

What was measured:
[1] = Quantitative High-Throughput drug screen in 47 multiple myeloma cell lines against the NCATS MIPE library collection: FR4_PLB cell viability assay (AID 1918924; further: nearly all actives have a fitted effect of over 35% in size; further: potency means the concentration at half of the fitted maximal effect)
Procedure, shortened: (§1)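 Myeloma cells (500 per well) were exposed to MIPE 4.0 compounds by pin transfer and incubated 48 hours at 37C, 5% CO2. Viability was read as ATP by CellTiter-Glo luminescence, normalised to DMSO (100%) and media-only (0%) wells.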

[2] = Quantitative High-Throughput drug screen in 47 multiple myeloma cell lines against the NCATS MIPE library collection: Delta47_JCRB cell viability assay (AID 1918925; further: nearly all actives have a fitted effect of over 45% in size; further: potency means the concentration at half of the fitted maximal effect)
Procedure, shortened: (§2)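 Steps: seed 500 cells per well; pin-transfer MIPE 4.0 library; incubate 48 h at 37C, 5% CO2, humidified; add CellTiter-Glo, 5 min room temperature; read luminescence.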

[3] = Quantitative High-Throughput drug screen in 47 multiple myeloma cell lines against the NCATS MIPE library collection: AMO1_DSMZ cell viability assay (AID 1918927; further: nearly all actives have a fitted effect of over 30% in size; further: potency means the concentration at half of the fitted maximal effect)
Procedure, shortened: as §2

[4] = Quantitative High-Throughput drug screen in 47 multiple myeloma cell lines against the NCATS MIPE library collection: ARD_JJKsccE7 cell viability assay (AID 1918929; further: potency means the concentration at half of the fitted maximal effect)
Procedure, shortened: as §2

[5] = Quantitative High-Throughput drug screen in 47 multiple myeloma cell lines against the NCATS MIPE library collection: Karpas620_DSMZ cell viability assay (AID 1918959); further: nearly all actives have a fitted effect of over 30% in size; further: potency means the concentration at half of the fitted maximal effect
Procedure, shortened: as §1

[6] = Quantitative High-Throughput drug screen in 47 multiple myeloma cell lines against the NCATS MIPE library collection: KMM1_JCRB cell viability assay (AID 1918960); further: nearly all actives have a fitted effect of over 30% in size; further: potency means the concentration at half of the fitted maximal effect
Procedure, shortened: (§3)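 500 cells/well; MIPE 4.0 library pinned in; 48 h, 37 °C, 5% CO2; CellTiter-Glo ATP luminescence. Controls: DMSO = 100% viability, medium only = 0%.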

[7] = Quantitative High-Throughput drug screen in 47 multiple myeloma cell lines against the NCATS MIPE library collection: KHM11_PLB cell viability assay (AID 1918962); further: nearly all actives have a fitted effect of over 35% in size; further: potency means the concentration at half of the fitted maximal effect
Procedure, shortened: as §1

[8] = Quantitative High-Throughput drug screen in 47 multiple myeloma cell lines against the NCATS MIPE library collection: JIM3_ECACC cell viability assay (AID 1918963; further: nearly all actives have a fitted effect of over 35% in size; further: potency means the concentration at half of the fitted maximal effect)
Procedure, shortened: as §1

[9] = Quantitative High-Throughput drug screen in 47 multiple myeloma cell lines against the NCATS MIPE library collection: INA6_PLB cell viability assay (AID 1918965; further: nearly all actives have a fitted effect of over 55% in size; further: potency means the concentration at half of the fitted maximal effect)
Procedure, shortened: (§4)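 CellTiter-Glo ATP luminescence gave viability after 48 h compound treatment at 37C of 500 multiple myeloma cells per well. Normalisation used DMSO-only wells as 100% and media-only wells as 0% viability; primary qHTS of approved and investigational drugs.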

[10] = Quantitative High-Throughput drug screen in 47 multiple myeloma cell lines against the NCATS MIPE library collection: H1112_PLB cell viability assay (AID 1918967; further: nearly all actives have a fitted effect of over 30% in size; further: potency means the concentration at half of the fitted maximal effect)
Procedure, shortened: as §2

[11] = Quantitative High-Throughput drug screen in 47 multiple myeloma cell lines against the NCATS MIPE library collection: Karpas25_ECACC cell viability assay (AID 1918968; further: nearly all actives have a fitted effect of over 35% in size; further: potency means the concentration at half of the fitted maximal effect)
Procedure, shortened: as §2

[12] = Quantitative High-Throughput drug screen in 47 multiple myeloma cell lines against the NCATS MIPE library collection: EJM_DSMZ cell viability assay (AID 1918926; further: nearly all actives have a fitted effect of over 30% in size; further: potency means the concentration at half of the fitted maximal effect)
Procedure, shortened: as §2

[13] = Quantitative High-Throughput drug screen in 47 multiple myeloma cell lines against the NCATS MIPE library collection: ARP1_JJKsccF8 cell viability assay (AID 1918928; further: nearly all actives have a fitted effect of over 40% in size; further: potency means the concentration at half of the fitted maximal effect)
Procedure, shortened: as §3

[14] = Quantitative High-Throughput drug screen in 47 multiple myeloma cell lines against the NCATS MIPE library collection: KMS27_JCRB cell viability assay (AID 1918970); further: nearly all actives have a fitted effect of over 30% in size; further: potency means the concentration at half of the fitted maximal effect
Procedure, shortened: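 ATP-based viability (CellTiter-Glo luminescence) is measured in cells treated 48 h with approved and investigational drugs at 37 °C. Controls are DMSO-only wells for full viability and media-only wells for none.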

[15] = Quantitative High-Throughput drug screen in 47 multiple myeloma cell lines against the NCATS MIPE library collection: JJN3_DSMZ cell viability assay (AID 1918966; further: potency means the concentration at half of the fitted maximal effect; nearly all actives have a fitted effect of over 50% in size)
Procedure, shortened: as §2

[16] = Quantitative High-Throughput drug screen in 47 multiple myeloma cell lines against the NCATS MIPE library collection: KMS12BM_JCRB cell viability assay (AID 1918971); further: nearly all actives have a fitted effect of over 35% in size; further: potency means the concentration at half of the fitted maximal effect
Procedure, shortened: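 Relative luminescence from CellTiter-Glo served as the viability signal, referenced to DMSO-treated (100%) and cell-free medium (0%) controls. Treatment lasted 48 hours at 37C with 500 cells per well.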

[17] = Quantitative High-Throughput drug screen in 47 multiple myeloma cell lines against the NCATS MIPE library collection: Karpas417_ECACC cell viability assay (AID 1918961); conditions: Karpas417 myeloma viability, CellTiter-Glo ATP luminescence, 48 h; viability (% of DMSO): at 45.8 µM (top of the series) unless noted; further: potency means the concentration at half of the fitted maximal effect
Procedure, shortened: as §4

[18] = Quantitative High-Throughput drug screen in 47 multiple myeloma cell lines against the NCATS MIPE library collection: JIM1_ECACC cell viability assay (AID 1918964)
Procedure, shortened: as §2

Structure (SMILES): CC(C)(C)NCC(O)c1ccc(O)c(CO)c1 (configuration not stated)
- Potency [1]: inactive
- Potency [2]: inactive
- Potency [3]: inactive
- Potency [4]: 0.0526 µM (active)
- Potency [5]: inactive
- Potency [6]: 0.059 µM (active)
- Potency [7]: inactive
- Potency [8]: inactive
- Potency [9]: inactive
- Potency [10]: inactive
- Potency [11]: 0.0418 µM (active)

Structure (SMILES): Cc1ccccc1C(OCCN(C)C)c1ccccc1 (configuration not stated)
- Potency [1]: inactive
- Potency [12]: inactive
- Potency [3]: inactive
- Potency [13]: inactive
- Potency [4]: inactive
- Potency [5]: inactive
- Potency [6]: inactive
- Potency [7]: inactive
- Potency [8]: inactive
- Potency [10]: inactive
- Potency [11]: inactive
- Potency [14]: inactive

Structure (SMILES): COc1ccc(COc2cc3oc(=O)c4cc(C(C)O)ccc4c3cc2OC)cc1 (configuration not stated)
- Potency [1]: 13.2 µM (active)
- Potency [2]: 11.8 µM (active)
- Potency [12]: 16.6 µM (active)
- Potency [3]: 5.9 µM (active)
- Potency [4]: 3.72 µM (active)
- Potency [5]: 4.69 µM (active)
- Potency [6]: 4.69 µM (active)
- Potency [7]: 7.43 µM (active)
- Potency [8]: 16.6 µM (active)
- Potency [9]: 18.7 µM (active)
- Potency [15]: 26.4 µM (active)
- Potency [10]: 7.43 µM (active)
- Potency [11]: 18.7 µM (active)
- Potency [16]: 23.5 µM (active)

Structure (SMILES): C[C@]12CC[C@H](O)CC1=CC[C@@H]1[C@H]2CC[C@]2(C)C(c3cccnc3)=CC[C@H]12
- Potency [1]: inactive
- Potency [2]: inactive
- Potency [3]: inactive
- Potency [13]: inactive
- Potency [5]: inactive
- Potency [6]: inactive
- Potency [8]: inactive
- Potency [10]: inactive
- Potency [14]: inactive
- Potency [16]: inactive

Structure (SMILES): Cc1cccc(-c2nn(C(=S)Nc3ccccc3)cc2-c2ccnc3ccccc23)n1
- Potency [1]: inactive
- Potency [2]: 16.6 µM (active)
- Potency [3]: inactive
- Potency [13]: inactive
- Potency [5]: inactive
- Potency [6]: inactive
- Potency [8]: 13.2 µM (active)
- Potency [10]: 16.6 µM (active)
- Potency [14]: inactive
- Potency [16]: 14.8 µM (active)

Structure (SMILES): CO[C@@H]1[C@H](N(C)C(=O)c2ccccc2)C[C@H]2O[C@]1(C)n1c3ccccc3c3c4c(c5c6ccccc6n2c5c31)C(=O)NC4
- Potency [1]: inactive
- Potency [2]: 1.05 µM (active)
- Potency [3]: 0.833 µM (active)
- Potency [13]: 2.35 µM (active)
- Potency [4]: 1.05 µM (active)
- Potency [5]: 1.66 µM (active)
- Potency [6]: 2.35 µM (active)
- Potency [17]: 0.469 µM (active)
- Potency [9]: 0.132 µM (active)
- Potency [15]: 4.18 µM (active)
- Potency [11]: 2.35 µM (active)
- Potency [14]: 1.32 µM (active)
- Potency [16]: 9.35 µM (active)

Structure (SMILES): NC(=O)c1ccc(-c2nc(-c3ccc4c(c3)OCO4)c(-c3ccccn3)[nH]2)cc1
- Potency [1]: 14.8 µM (active)
- Potency [2]: inactive
- Potency [4]: inactive
- Potency [5]: inactive
- Potency [6]: 1.66 µM (active)
- Potency [8]: inactive
- Potency [15]: 0.0042 µM (active)
- Potency [10]: inactive
- Potency [14]: inactive

Structure (SMILES): Cc1cc2c(C(C)C)c(O)c(O)c(C=O)c2c(O)c1-c1c(C)cc2c(C(C)C)c(O)c(O)c(C=O)c2c1O
- Potency [1]: 10.5 µM (active)
- Potency [2]: 8.33 µM (active)
- Potency [12]: 20.9 µM (active)
- Potency [13]: 10.5 µM (active)
- Potency [5]: 8.33 µM (active)
- Potency [6]: inactive
- Potency [7]: 10.5 µM (active)
- Potency [8]: 8.33 µM (active)
- Potency [9]: 9.35 µM (active)
- Potency [15]: 18.7 µM (active)
- Potency [10]: 18.7 µM (active)
- Potency [11]: 5.9 µM (active)
- Potency [14]: 6.62 µM (active)
- Potency [16]: 14.8 µM (active)

Structure (SMILES): CCOc1cc(N2CCC(O)CC2)ccc1Nc1ncc2c(n1)N(C)c1ccccc1C(=O)N2C
- Potency [1]: 11.8 µM (active)
- Potency [2]: 4.18 µM (active)
- Potency [3]: 1.32 µM (active)
- Potency [13]: 10.5 µM (active)
- Potency [4]: 1.05 µM (active)
- Potency [5]: 0.332 µM (active)
- Potency [6]: 1.18 µM (active)
- Potency [7]: 0.935 µM (active)
- Potency [8]: 8.33 µM (active)
- Potency [9]: 2.64 µM (active)
- Potency [11]: 9.35 µM (active)
- Potency [14]: 0.187 µM (active)
- Potency [16]: 11.8 µM (active)

Structure (SMILES): COc1ccc([C@@H]2CC(=O)c3c(O)cc(O[C@@H]4O[C@H](CO[C@@H]5O[C@@H](C)[C@H](O)[C@@H](O)[C@@H]5O)[C@@H](O)[C@H](O)[C@@H]4O)cc3O2)cc1O
- Potency [1]: inactive
- Potency [2]: inactive
- Potency [3]: inactive
- Potency [13]: inactive
- Potency [4]: inactive
- Potency [5]: inactive
- Potency [6]: inactive
- Potency [17]: inactive
- Potency [7]: inactive
- Potency [8]: inactive
- Potency [18]: inactive
- Potency [9]: inactive
- Potency [10]: inactive
- Potency [11]: inactive
- Potency [14]: inactive
- Potency [16]: inactive

Structure (SMILES): OC(CCN1CCCCC1)(c1ccccc1)C1CC2C=CC1C2 (configuration not stated)
- Potency [1]: inactive
- Potency [2]: inactive
- Potency [3]: inactive
- Potency [13]: inactive
- Potency [5]: inactive
- Potency [6]: inactive
- Potency [17]: inactive
- Potency [18]: inactive
- Potency [10]: inactive
- Potency [11]: inactive
- Potency [14]: inactive

Structure (SMILES): OC(CN1CCC(Cc2ccc(F)cc2)CC1)c1ccc(Cl)cc1 (configuration not stated)
- Potency [1]: inactive
- Potency [2]: inactive
- Potency [3]: inactive
- Potency [13]: inactive
- Potency [4]: inactive
- Potency [5]: inactive
- Potency [6]: inactive
- Potency [8]: inactive
- Potency [10]: inactive
- Potency [14]: inactive
- Potency [16]: inactive

Structure (SMILES): CCC(C)N(C)C(=O)c1cc2ccccc2c(-c2ccccc2Cl)n1 (configuration not stated)
- Potency [1]: inactive
- Potency [2]: inactive
- Potency [12]: inactive
- Potency [13]: 0.296 µM (active)
- Potency [7]: inactive
- Potency [9]: inactive
- Potency [10]: inactive
- Potency [14]: 16.6 µM (active)

Structure (SMILES): O=C1CCC(N2C(=O)c3ccccc3C2=O)C(=O)N1 (configuration not stated)
- Potency [1]: inactive
- Potency [2]: inactive
- Potency [12]: inactive
- Potency [13]: 0.0662 µM (active)
- Potency [4]: inactive
- Potency [5]: inactive
- Potency [6]: inactive
- Potency [7]: inactive
- Potency [8]: inactive
- Potency [18]: inactive
- Potency [9]: inactive
- Potency [10]: inactive
- Potency [11]: inactive
- Potency [14]: inactive
- Potency [16]: 18.7 µM (active)
